Some test systems named below: HCT-15 colon; HT29 colon; SNB-75 CNS; SNB-19 CNS; U251 CNS; PC-3 prostate; SK-MEL-5 melanoma; UACC-62 melanoma; LOX IMVI melanoma; SK-MEL-28 melanoma; SK-MEL-2 melanoma; EKVX NSCLC; SN12C renal; UO-31 renal; TK-10 renal; ACHN renal; CAKI-1 renal; A498 renal; CCRF-CEM leukemia; MOLT-4 leukemia.
Common to all, as to assay: NCI-60 one-dose screen, 48 h (100 = growth as untreated, 0 = no growth, -100 = all killed)
Common to all, as to details: 10 µM unless noted

SMILES strings stand for the structures. This is part of a sample that, as a whole, favours compounds with a hit. Of some 83,000 tested, about 20% had one in any assay.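 Cell lines were cultured in 96-well plates, exposed to a single compound concentration, and assessed for percent growth 48 hours later.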 Values without a mark were called inactive. The source made the active and inactive calls. The calls were made as follows: active = growth percent below 10; inactive = the rest.

Consider `O=C(O)CC(C(=O)O)/C(=C\c1ccccc1)c1ccccc1` (stereo not given), for which the growth with HCT-15 colon was 107%; in the test with HT29 colon, 114%; with SNB-75 CNS, 83.2%; in the test on SNB-19 CNS it was 109%; in the test with U251 CNS it was 99.8%; in the test with PC-3 prostate, 96.6%. Further, the growth was 94.8% in the test on SK-MEL-5 melanoma; 101% in the test on UACC-62 melanoma; 99.1% in the test on LOX IMVI melanoma; 103% in the test on SK-MEL-28 melanoma; 109% in the test with SK-MEL-2 melanoma; 110% with EKVX NSCLC. Further, the growth in the test with SN12C renal was 104%; with UO-31 renal it was 89.1%; with TK-10 renal it was 108%; in the test with ACHN renal, 104%; with CAKI-1 renal, 103%; in the test on A498 renal, 93%. Besides, the growth in the test on CCRF-CEM leukemia is 94.6%; in the test with MOLT-4 leukemia, 98.9%.
With `CC(=O)Nc1sc2c(c1-c1nc3ccccc3s1)CNC2`, the growth with HCT-15 colon is 11.3%; in the test on HT29 colon it was 15.7%; with SNB-75 CNS, 29.5%; in the test on SNB-19 CNS, 26.8%; in the test on U251 CNS, 27.3%; with PC-3 prostate, 21.7%. The growth was 17.4% in the test on SK-MEL-5 melanoma; 20.1% in the test on UACC-62 melanoma; 3.64% (active) with LOX IMVI melanoma; 34.2% in the test with SK-MEL-28 melanoma; 23.2% in the test on SK-MEL-2 melanoma; 30.6% in the test with EKVX NSCLC. For the same molecule, the growth is 27.9% in the test on SN12C renal; 6.46% (active) in the test on UO-31 renal; 29% with TK-10 renal; 9.91% (active) with ACHN renal; 23.8% with CAKI-1 renal; 36.6% in the test with A498 renal. Further, the results for the growth with CCRF-CEM leukemia and with MOLT-4 leukemia were 22.6% and 10.4%, respectively.
As to `Cc1nc2sc(C(=O)Nc3cccc4ccccc34)c(N)c2cc1C(=O)c1ccccc1`, the growth in the test with HCT-15 colon was 14%; with HT29 colon, 14.7%; in the test with SNB-75 CNS it was 11.9%; with SNB-19 CNS it was 26.9%; in the test with U251 CNS, 22.8%; in the test on PC-3 prostate, 21.3%. Further, the growth is 25% in the test with SK-MEL-5 melanoma; 33.4% in the test on UACC-62 melanoma; 41.8% in the test on LOX IMVI melanoma; 59.8% in the test on SK-MEL-28 melanoma; 46.6% in the test on SK-MEL-2 melanoma; 46% with EKVX NSCLC. For the same molecule, the growth in the test with SN12C renal was 36.6%; with UO-31 renal, 43.5%; in the test with TK-10 renal it was 66.1%; with ACHN renal, 41.6%; with CAKI-1 renal it was 36.5%; in the test with A498 renal, -10.9% (active). For the same molecule, the growth with CCRF-CEM leukemia is 12%; in the test with MOLT-4 leukemia it was 21.4%.
For `CC(C)NS(=O)(=O)/N=C1\NC(=O)NC1=C(Cl)Cl`, the growth in the test with HCT-15 colon was 86.3%; in the test on HT29 colon, 99%; in the test with SNB-75 CNS, 104%; with SNB-19 CNS, 94.3%; in the test on U251 CNS it was 90.6%; in the test on PC-3 prostate, 94.5%. Also, the growth in the test on SK-MEL-5 melanoma was 92.8%; with UACC-62 melanoma, 84.5%; with LOX IMVI melanoma, 94.8%; in the test on SK-MEL-28 melanoma it was 108%; with SK-MEL-2 melanoma it was 95.6%; with EKVX NSCLC it was 103%. For the same molecule, the growth in the test with SN12C renal is 94.8%; in the test with UO-31 renal it was 102%; with TK-10 renal, 116%; in the test on ACHN renal it was 113%; in the test with CAKI-1 renal, 91.6%; with A498 renal, 116%. Moreover, the figures for the growth in the test on CCRF-CEM leukemia and with MOLT-4 leukemia were 81.4% and 87%, respectively.
Take `COc1cc(/C=C/c2cc(/C=C/c3ccc(O)c(OC)c3)n(C(=O)Nc3ccc(Cl)cc3)n2)ccc1O`: the growth with HCT-15 colon was 7.86% (active); in the test on HT29 colon, -11.1% (active); with SNB-75 CNS it was 18.7%; in the test with SNB-19 CNS it was 9.25% (active); with U251 CNS, 4.31% (active); in the test with PC-3 prostate, 4.24% (active). In addition, the growth is -29.7% (active) in the test with SK-MEL-5 melanoma; 4.06% (active) in the test on UACC-62 melanoma; 3.04% (active) in the test with LOX IMVI melanoma; 12.7% in the test on SK-MEL-28 melanoma; -23.5% (active) in the test on SK-MEL-2 melanoma; 16.9% with EKVX NSCLC. Also, the growth with SN12C renal was 9% (active); with UO-31 renal it was 2.71% (active); in the test on TK-10 renal it was 23.1%; with ACHN renal, 9.29% (active); in the test on CAKI-1 renal, 0.131% (active); in the test on A498 renal, -0.596% (active). For the same molecule, the figures for the growth in the test with CCRF-CEM leukemia and in the test on MOLT-4 leukemia were 4.45% (active) and -2% (active), respectively.
Consider `CCCCO[C@@H]1C=C2[C@H]3CC(C)(C)C(=O)C[C@]3(C(=O)O[C@@H]3O[C@H](CO[C@@H]4O[C@H](CO)[C@@H](OC5OC(C)C(O)C(O)C5O)[C@H](O)[C@H]4O)[C@@H](O)[C@H](O)[C@H]3O)CC[C@@]2(C)[C@]2(C)CC[C@H]3C(C)(C)C(=O)CC[C@]3(C)[C@@H]12` (stereo not given in full), for which the growth with HCT-15 colon is 54.5%; in the test with HT29 colon it was 43.2%; in the test with SNB-75 CNS it was 31.3%; in the test on SNB-19 CNS it was 88%; with U251 CNS it was 56.4%; with PC-3 prostate it was 85.2%. For the same molecule, the growth is 63.9% with SK-MEL-5 melanoma; 81.4% with UACC-62 melanoma; 76.9% with LOX IMVI melanoma; 41.5% in the test with SK-MEL-28 melanoma; 64.3% in the test with SK-MEL-2 melanoma; 87.1% in the test with EKVX NSCLC. Moreover, the growth in the test on SN12C renal is 81.2%; in the test with UO-31 renal, 19.4%; in the test on TK-10 renal it was 61.6%; in the test on ACHN renal it was 22.9%; in the test on CAKI-1 renal, 50.8%; in the test on A498 renal it was 93.9%. In addition, the growth with CCRF-CEM leukemia is 43.3%; in the test with MOLT-4 leukemia, 51.5%.
As for `O=C(NC1CCC(Br)CC1)C1CCCC(S(=O)(=O)NC2CCCCC2)C1` (stereo not given), the growth in the test with HCT-15 colon is 18.8% [25 µM]; in the test with HT29 colon, 28.7% [25 µM]; in the test with SNB-75 CNS it was 27.4% [25 µM]; with SNB-19 CNS, 26.8% [25 µM]; with U251 CNS, 18.5% [25 µM]; in the test on PC-3 prostate, 4.26% [25 µM] (active). In addition, the growth was -68% [25 µM] (active) in the test on SK-MEL-5 melanoma; 9.41% [25 µM] (active) with UACC-62 melanoma; 15.8% [25 µM] in the test with LOX IMVI melanoma; 24.7% [25 µM] with SK-MEL-28 melanoma; 17.9% [25 µM] in the test on SK-MEL-2 melanoma; -19.3% [25 µM] (active) in the test on EKVX NSCLC. For the same molecule, the growth with SN12C renal was 22.2% [25 µM]; with UO-31 renal, 8.5% [25 µM] (active); in the test with TK-10 renal, 18.4% [25 µM]; in the test on ACHN renal, 15.9% [25 µM]; in the test with CAKI-1 renal, 13.5% [25 µM]; in the test with A498 renal, -5.7% [25 µM] (active). For the same molecule, the figures for the growth in the test with CCRF-CEM leukemia and with MOLT-4 leukemia were 18.3% [25 µM] and 7.81% [25 µM] (active), respectively.
As to `Nc1cccc(-c2ccc(COc3ccc(CC4SC(=O)NC4=O)cc3)cc2)c1` (stereo not given), the growth with HCT-15 colon is 34.3%; in the test on HT29 colon, 100%; in the test on SNB-75 CNS, 54.4%; in the test on SNB-19 CNS it was 69.3%; in the test on U251 CNS, 45.9%; with PC-3 prostate, 59.7%. For the same molecule, the growth in the test with SK-MEL-5 melanoma is 14.8%; in the test with UACC-62 melanoma, 55.4%; in the test with LOX IMVI melanoma, 57.5%; in the test on SK-MEL-28 melanoma it was 55.9%; with SK-MEL-2 melanoma, 52.3%; with EKVX NSCLC, 62.2%. For the same molecule, the growth was 68.6% with SN12C renal; 53.3% in the test with UO-31 renal; 91.5% in the test with TK-10 renal; 62.6% in the test with ACHN renal; 47.3% in the test on CAKI-1 renal; 110% with A498 renal. Moreover, the growth in the test on CCRF-CEM leukemia is 52.3%; in the test with MOLT-4 leukemia, 43.2%.
